The record followed here is PubChem BioAssay (EPA / NIEHS).

SMILES strings stand for the structures. Inconclusive results are not listed. Calls of active or inactive are those of the source. The calls were made as follows, unless noted: active = hit-call score of the fitted dose curve at least 0.9, where 1 is the maximum; inconclusive = response in the unintended direction; inactive = score below 0.9.

Assay [1] deals with human Thyroid hormone Receptor alpha (TRa), THRA (gene 7067) (UniProt P10827). The experiment in a line: ATG_hTRa_XSP1: Attagene TRANS-FACTORIAL Multi-Species (XSP1) HepG2 Assay for human Thyroid hormone Receptor alpha (TRa) (AID 2283805). A digest of the protocol:
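HepG2 cells transiently transfected with GAL4-UAS reporter units expressing chimeric NR-Gal4 proteins, dosed 24 hours with 3 nM 6-alpha-fluorotestosterone present. Reporter mRNA measured by RT-PCR and capillary electrophoresis; gain of signal fitted versus DMSO.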

The nature of assay [2]: ATG_XTT_Cytotoxicity_XSP1: Cytotoxicity Assessment in the Attagene TRANS-FACTORIAL Multi-Species (XSP1) HepG2 Assay (AID 2283810). A digest of the protocol:
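XTT viability readout taken at 24 hours post-dosing in HepG2 liver cells co-treated with 3 nM 6-alpha-fluorotestosterone. Signal loss relative to DMSO controls reflects cytotoxicity.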

Assay [3] in a line: ATG_M_06_XSP2: Attagene TRANS-FACTORIAL Multi-Species (XSP2) HepG2 Assay for M06 Transcription Factor (Internal Marker) (AID 2283811).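 Also: internal background marker reporter mRNA measured by RT-PCR and capillary electrophoresis; hits are increases in signal above the DMSO baseline.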 A digest of the protocol: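 HepG2, multiplexed reporter transfection; 24 h dosing; AR stimulated with 3 nM 6-alpha-fluorotestosterone + 1.5 nM norgestrel; RNA → RT-PCR → 6-FAM primer extension → HpaI → CE. Positive direction vs DMSO.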
Assay [4] concerns the target zebrafish Estrogen Receptor (ER1), esr1 (gene 259252) (UniProt P57717). Kind of assay: ATG_zfER1_XSP2: Attagene TRANS-FACTORIAL Multi-Species (XSP2) HepG2 Assay for zebrafish Estrogen Receptor (ER1) (AID 2283816). An outline of the steps: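 HepG2 cells transiently transfected with a GAL4-UAS reporter and a chimeric zebrafish ER1-Gal4 construct, dosed 24 h. Reporter mRNA quantified by RT-PCR, labelling, HpaI digestion and capillary electrophoresis, relative to DMSO.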

Assay [5] has as its system zebrafish Estrogen Receptor (ER2a), gene 317734. The experiment in a line: ATG_zfER2a_XSP2: Attagene TRANS-FACTORIAL Multi-Species (XSP2) HepG2 Assay for zebrafish Estrogen Receptor (ER2a) (AID 2283818).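 Also: hits raise reporter mRNA so AC50 reflects activation of zebrafish ER2a.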 A digest of the protocol:
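HepG2 cells transiently transfected with GAL4-UAS reporter units and chimeric zebrafish ER2a-Gal4, exposed 24 h; medium contains 3 nM 6-alpha-fluorotestosterone and 1.5 nM norgestrel. Reporter mRNA quantified by RT-PCR, HpaI digestion, capillary electrophoresis; gain versus DMSO.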

In assay [6] the test system is frog Estrogen Receptor (ER), gene 398734. The experiment in a line: ATG_frER1_XSP2: Attagene TRANS-FACTORIAL Multi-Species (XSP2) HepG2 Assay for frog Estrogen Receptor (ER) (AID 2283821).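 Also: hits raise reporter mRNA above DMSO baseline so potency means agonist or activator.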 A digest of the protocol: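 Steps: transfect HepG2 with multiple reporter transcription units; treat with chemical for 24 h; isolate RNA, reverse-transcribe, PCR-amplify, label with 6-FAM, digest with HpaI; resolve fragments by capillary electrophoresis. Signal is scored against DMSO.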

The target in assay [7] is Peroxisome proliferator-activated receptor gamma (Homo sapiens) (UniProt P37231). The experiment in a line: ATG_hPPARg_XSP2: Attagene TRANS-FACTORIAL Multi-Species (XSP2) HepG2 Assay for human Peroxisome Proliferator-activated Receptor gamma (PPARg) (AID 2283829).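 Also: actives raise reporter mRNA above DMSO so AC50 reflects PPARg activation.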 A digest of the protocol: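 After transfecting HepG2 with GAL4-UAS reporter constructs, cells are dosed for 24 h; total RNA is reverse-transcribed, PCR-amplified, FAM-labeled, HpaI-digested and resolved by capillary electrophoresis. Activity is measured as mRNA induction relative to DMSO.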

In assay [8] the target is mouse Peroxisome Proliferator-activated Receptor gamma (PPARg), Pparg (gene 19016) (UniProt P37238). The experiment in a line: ATG_mPPARg_XSP2: Attagene TRANS-FACTORIAL Multi-Species (XSP2) HepG2 Assay for mouse Peroxisome Proliferator-activated Receptor gamma (PPARg) (AID 2283830).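 Also: hits are gains in reporter mRNA above DMSO so AC50 marks activation.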 An outline of the steps: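 HepG2 cells transiently transfected with GAL4-UAS reporter units for chimeric NR-Gal4 proteins including mouse PPARg, exposed 24 h; medium contained 3 nM 6-alpha-fluorotestosterone and 1.5 nM norgestrel. Reporter mRNA quantified by RT-PCR, HpaI digestion and capillary electrophoresis, vs DMSO.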

The subject of assay [9] is zebrafish Peroxisome Proliferator-activated Receptor gamma (PPARg), gene 557037. Kind of assay: ATG_zfPPARg_XSP2: Attagene TRANS-FACTORIAL Multi-Species (XSP2) HepG2 Assay for zebrafish Peroxisome Proliferator-activated Receptor gamma (PPARg) (AID 2283833).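 Also: actives increase reporter signal over DMSO so AC50 reflects activation.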 A digest of the protocol:
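Multi-species TRANS format in HepG2, 24 h dosing; medium also contained 3 nM 6-alpha-fluorotestosterone and 1.5 nM norgestrel to stimulate androgen receptor. Zebrafish PPARg-GAL4 induced reporter mRNA was measured by RT-PCR/capillary electrophoresis.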

The nature of assay [10]: ATG_M_61_XSP2: Attagene TRANS-FACTORIAL Multi-Species (XSP2) HepG2 Assay for M61 Transcription Factor (Internal Marker) (AID 2283835; active = hit-call score of the fitted dose curve at least 0.9, where 1 is the maximum; inactive = score below 0.9;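 also: reporter mRNA of an internal background marker read by RT-PCR and capillary electrophoresis; active means a rise in signal above the DMSO baseline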). A digest of the protocol: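 First, HepG2 cells are transfected with reporter units under GAL4-UAS control. Next, chemicals are applied for 24 h. Then total RNA is reverse-transcribed, amplified, fluorescently labelled and sized by capillary electrophoresis, with gain of signal scored against DMSO.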

Assay [11] deals with zebrafish Thyroid Hormone Receptor beta (TRb), thrb (gene 30607) (UniProt Q9PVE4). Kind of assay: ATG_zfTRb_XSP2: Attagene TRANS-FACTORIAL Multi-Species (XSP1) HepG2 Assay for zebrafish Thyroid Hormone Receptor beta (TRb) (AID 2283836). An outline of the steps: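 HepG2 cells transiently transfected with multiplexed GAL4-UAS reporter units expressing chimeric NR-Gal4 proteins; read 24 h after dosing. Reporter mRNA quantified by RT-PCR, 6-FAM labelling, HpaI digest and capillary electrophoresis; gain of signal fitted relative to DMSO.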

For assay [12], the system named is IYD (gene 389434). The experiment in a line: CCTE_GLTED_hIYD: CCTE's human Iodotyrosine Deiodinase (xIYD) Inhibition Assay, Great Lakes Toxicology and Ecology Division (GLTED) Lab (AID 2284317).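 Also: cell-free human IYD enzyme made in baculovirus insect cells; iodide freed from monoiodotyrosine measured by cerium arsenite color change at 420 nm.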 An outline of the steps:
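Human IYD expressed in a baculovirus-insect cell system was incubated 3 h with monoiodotyrosine and test chemical. Released iodide, separated on Dowex columns, was quantified by the Sandell-Kolthoff reaction at 420 nm; plates were normalized to MNT and DMSO/NaOH controls.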

Assay [13] has as its target mouse Estrogen Receptor alpha (Era), Esr1 (gene 13982) (UniProt P19785). Kind of assay: NVS_NR_mERa: NovaScreen (NVS) Nuclear Receptor Binding Assay for mouse Estrogen Receptor alpha (Era) (AID 2283378).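 Also: hit means loss of bound radioligand signal relative to DMSO.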 A digest of the protocol: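 Extracted mouse Era incubated with tritiated or iodinated radioligand plus test chemical, 18 h. Bound fraction separated on filters, counted by scintillation. DMSO = negative control/baseline; duplicate single-point at 25 uM, then concentration-response follow-up.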

The target in assay [14] is guinea pig Leukotriene D4 Receptor (LTD4), CYSLTR1 (gene 100135514) (UniProt Q2NNR5). Kind of assay: NVS_GPCR_gLTD4: NovaScreen (NVS) G Protein-Coupled Receptor Assay for guinea pig Leukotriene D4 Receptor (LTD4) (AID 2283248). An outline of the steps: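 Radioligand displacement on guinea pig lung membranes, 1 h incubation, filtration and scintillation counting; DMSO as negative control. Duplicate 25 uM primary screen, then singleton concentration-response up to 50 uM.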

The nature of assay [15]: CCTE_Shafer_MEA_dev_network_spike_peak: CCTE's Neural Network Formation Assay for Mean Number of Electrodes in Network Spike, Shafer Lab (AID 2284049; active = hit-call score of the fitted dose curve at least 0.9, where 1 is the maximum; inactive = score below 0.9). An outline of the steps:
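Rat cortical primary culture, 1.5 x 10^5 cells/well, 48-well MEA (16 electrodes/well). Dosing day 0 through DIV 12, full media/compound exchange DIV 5, 9. AxIS adaptive spike detection; AUC over days 5/7/9/12; loss-of-signal vs DMSO.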

A short description of assay [16]: CCTE_Mundy_HCI_iCellGluta_NOG_NeuronCount: CCTE's Neurite Outgrowth Assay in iCellGluta cells for Neuron Count, Mundy Lab (AID 2284340).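 Also: cells fixed about 48 h after compound addition.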 A digest of the protocol:
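Neuron count read by automated high-content imaging of Hoechst 33342 and betaIII-tubulin/Alexa Fluor-488 labelling in human iPSC glutamatergic neurons. Activity fitted relative to DMSO.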

Assay [17] addresses rat Neonicotinoid receptor (NNR), Chrna7 (gene 25302) (UniProt Q05941). The experiment in a line: NVS_LGIC_rNNR_BungSens: NovaScreen (NVS) Ligand-Gated Ion Channel Assay for rat Neonicotinoid receptor (NNR) (AID 2283315). An outline of the steps:
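Radioligand displacement binding on rat cortical membranes, 2.5 h incubation, filtration and scintillation counting. Loss of specific binding fitted relative to DMSO.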

Assay [18] relates to rat CYP2C6, gene 293989. Kind of assay: NVS_ADME_rCYP2C6: NovaScreen (NVS) CYP450-related Enzyme Activity (ADME) Assay for rat CYP2C6 (AID 2283120). A digest of the protocol:
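Cell-free recombinant rat CYP2C6 with fluorogenic substrate, read by fluorescence 1 h after dosing; acetonitrile as negative control. Primary screen at 10 uM in duplicate, actives then in concentration-response up to 20 uM.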

Assay [19] is described as follows: UKN5_HCS_SBAD2_neurite_outgrowth: University of Konstanz (UKN) Leist Lab Neurite Outgrowth Assay in human iPSC-derived immature Dorsal Root Ganglia Neurons (UKN5) (AID 2284070; active = hit-call score of the fitted dose curve at least 0.9, where 1 is the maximum; inactive = score below 0.9). As to conditions: actives raise or lower the signal. A digest of the protocol: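 Human iPSC-derived immature DRG neurons (SBAD2) on Matrigel with CHIR99021 (1.5 uM), SU5402 (5 uM), DAPT (5 uM); compounds added 1 h post-seeding for 24 h. Calcein-AM neurite area imaged; bidirectional fit vs DMSO.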

Assay [20] in a line: UKN2_HCS_IMR90_neural_migration: University of Konstanz (UKN) Leist Lab Neural Crest Cell Migration Assay in human induced IMR90 Pluripotent Stem Cells (UKN2) (AID 2284204; active = hit-call score of the fitted dose curve at least 0.9, where 1 is the maximum; inactive = score below 0.9). As to conditions: actives raise or lower the signal. A digest of the protocol: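 Migration of human IMR90-derived neural crest cells into a stopper-defined gap is imaged after 24 h chemical treatment. Activity is fitted bidirectionally relative to DMSO.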

Chain of rat Neonicotinoid receptor (NNR), Chrna7 (gene 25302) (Q05941 whole entry, looked up): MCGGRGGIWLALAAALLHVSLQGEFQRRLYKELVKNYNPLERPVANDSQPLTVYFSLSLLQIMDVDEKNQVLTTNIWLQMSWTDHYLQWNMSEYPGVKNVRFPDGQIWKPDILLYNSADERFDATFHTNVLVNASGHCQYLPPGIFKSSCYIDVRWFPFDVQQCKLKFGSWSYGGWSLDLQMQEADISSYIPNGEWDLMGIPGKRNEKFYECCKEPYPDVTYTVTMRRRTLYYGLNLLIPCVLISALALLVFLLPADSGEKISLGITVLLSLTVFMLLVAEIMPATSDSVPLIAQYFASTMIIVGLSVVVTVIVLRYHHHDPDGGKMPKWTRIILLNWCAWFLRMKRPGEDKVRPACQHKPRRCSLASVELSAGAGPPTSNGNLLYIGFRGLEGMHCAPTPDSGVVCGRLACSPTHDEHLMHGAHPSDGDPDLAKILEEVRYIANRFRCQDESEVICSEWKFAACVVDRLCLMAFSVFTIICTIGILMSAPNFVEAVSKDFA
Chain of Peroxisome proliferator-activated receptor gamma (Homo sapiens) (P37231 whole entry, looked up, the tested form may be a part): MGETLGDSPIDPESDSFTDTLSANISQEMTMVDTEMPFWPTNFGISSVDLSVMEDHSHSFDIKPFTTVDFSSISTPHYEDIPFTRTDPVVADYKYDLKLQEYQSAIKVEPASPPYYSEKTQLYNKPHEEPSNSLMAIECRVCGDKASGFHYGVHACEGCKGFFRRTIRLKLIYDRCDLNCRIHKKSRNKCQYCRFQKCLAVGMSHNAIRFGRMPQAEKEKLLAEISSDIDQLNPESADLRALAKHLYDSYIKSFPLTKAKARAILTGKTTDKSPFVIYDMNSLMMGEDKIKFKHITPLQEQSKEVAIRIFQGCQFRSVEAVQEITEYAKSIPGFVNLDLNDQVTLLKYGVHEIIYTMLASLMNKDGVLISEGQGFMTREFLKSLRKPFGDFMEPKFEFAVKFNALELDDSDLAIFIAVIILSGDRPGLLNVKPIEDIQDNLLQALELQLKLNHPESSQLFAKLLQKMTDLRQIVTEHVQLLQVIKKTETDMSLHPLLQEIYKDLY
Chain of guinea pig Leukotriene D4 Receptor (LTD4), CYSLTR1 (gene 100135514) (Q2NNR5 whole entry, looked up): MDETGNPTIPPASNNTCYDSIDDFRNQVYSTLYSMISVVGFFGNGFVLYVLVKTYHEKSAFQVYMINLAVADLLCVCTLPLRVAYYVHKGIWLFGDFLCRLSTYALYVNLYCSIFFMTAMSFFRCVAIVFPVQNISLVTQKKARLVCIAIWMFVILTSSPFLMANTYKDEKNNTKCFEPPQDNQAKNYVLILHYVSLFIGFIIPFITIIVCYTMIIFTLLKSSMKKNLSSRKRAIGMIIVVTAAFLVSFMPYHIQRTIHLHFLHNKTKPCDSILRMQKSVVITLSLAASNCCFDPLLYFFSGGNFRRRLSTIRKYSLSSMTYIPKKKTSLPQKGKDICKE
Chain of human Thyroid hormone Receptor alpha (TRa), THRA (gene 7067) (P10827 whole entry, looked up, the tested form may be a part): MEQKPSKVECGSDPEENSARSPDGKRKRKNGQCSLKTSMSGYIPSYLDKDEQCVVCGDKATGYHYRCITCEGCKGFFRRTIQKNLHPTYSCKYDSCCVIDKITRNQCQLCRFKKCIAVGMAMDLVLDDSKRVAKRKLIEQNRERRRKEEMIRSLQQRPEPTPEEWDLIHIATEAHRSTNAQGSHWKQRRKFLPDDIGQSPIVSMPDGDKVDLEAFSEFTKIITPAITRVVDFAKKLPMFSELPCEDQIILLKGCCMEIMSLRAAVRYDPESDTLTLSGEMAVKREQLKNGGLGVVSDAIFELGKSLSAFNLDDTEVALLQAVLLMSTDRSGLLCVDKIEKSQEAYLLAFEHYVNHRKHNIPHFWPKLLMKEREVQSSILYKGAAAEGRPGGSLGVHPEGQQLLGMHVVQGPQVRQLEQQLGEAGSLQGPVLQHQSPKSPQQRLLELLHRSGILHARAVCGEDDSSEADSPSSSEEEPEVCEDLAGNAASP
Chain of zebrafish Thyroid Hormone Receptor beta (TRb), thrb (gene 30607) (Q9PVE4 whole entry, looked up, the tested form may be a part): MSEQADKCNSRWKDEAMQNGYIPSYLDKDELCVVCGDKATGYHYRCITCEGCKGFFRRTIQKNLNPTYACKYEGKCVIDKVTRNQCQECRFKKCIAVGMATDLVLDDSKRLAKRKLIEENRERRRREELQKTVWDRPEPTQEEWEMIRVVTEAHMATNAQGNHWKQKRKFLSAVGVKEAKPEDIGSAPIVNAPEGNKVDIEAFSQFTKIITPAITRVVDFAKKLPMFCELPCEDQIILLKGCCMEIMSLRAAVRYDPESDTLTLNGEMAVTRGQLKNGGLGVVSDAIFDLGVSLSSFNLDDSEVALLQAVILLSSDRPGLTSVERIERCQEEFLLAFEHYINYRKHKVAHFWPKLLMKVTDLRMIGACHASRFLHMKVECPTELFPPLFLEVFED
Chain of mouse Peroxisome Proliferator-activated Receptor gamma (PPARg), Pparg (gene 19016) (P37238 whole entry, looked up, the tested form may be a part): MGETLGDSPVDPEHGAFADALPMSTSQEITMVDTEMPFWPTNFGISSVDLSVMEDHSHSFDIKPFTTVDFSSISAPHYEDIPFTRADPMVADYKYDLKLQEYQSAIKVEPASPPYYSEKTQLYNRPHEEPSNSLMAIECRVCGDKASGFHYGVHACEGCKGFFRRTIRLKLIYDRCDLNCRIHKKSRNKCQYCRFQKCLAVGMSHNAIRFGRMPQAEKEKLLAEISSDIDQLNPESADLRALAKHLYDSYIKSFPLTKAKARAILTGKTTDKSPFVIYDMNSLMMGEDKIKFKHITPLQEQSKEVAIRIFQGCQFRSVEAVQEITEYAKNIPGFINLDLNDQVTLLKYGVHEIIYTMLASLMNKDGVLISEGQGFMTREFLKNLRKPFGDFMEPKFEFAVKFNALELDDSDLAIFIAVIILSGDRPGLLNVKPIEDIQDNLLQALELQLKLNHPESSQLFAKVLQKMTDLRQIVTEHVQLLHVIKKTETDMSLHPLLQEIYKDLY
Chain of mouse Estrogen Receptor alpha (Era), Esr1 (gene 13982) (P19785 whole entry, looked up): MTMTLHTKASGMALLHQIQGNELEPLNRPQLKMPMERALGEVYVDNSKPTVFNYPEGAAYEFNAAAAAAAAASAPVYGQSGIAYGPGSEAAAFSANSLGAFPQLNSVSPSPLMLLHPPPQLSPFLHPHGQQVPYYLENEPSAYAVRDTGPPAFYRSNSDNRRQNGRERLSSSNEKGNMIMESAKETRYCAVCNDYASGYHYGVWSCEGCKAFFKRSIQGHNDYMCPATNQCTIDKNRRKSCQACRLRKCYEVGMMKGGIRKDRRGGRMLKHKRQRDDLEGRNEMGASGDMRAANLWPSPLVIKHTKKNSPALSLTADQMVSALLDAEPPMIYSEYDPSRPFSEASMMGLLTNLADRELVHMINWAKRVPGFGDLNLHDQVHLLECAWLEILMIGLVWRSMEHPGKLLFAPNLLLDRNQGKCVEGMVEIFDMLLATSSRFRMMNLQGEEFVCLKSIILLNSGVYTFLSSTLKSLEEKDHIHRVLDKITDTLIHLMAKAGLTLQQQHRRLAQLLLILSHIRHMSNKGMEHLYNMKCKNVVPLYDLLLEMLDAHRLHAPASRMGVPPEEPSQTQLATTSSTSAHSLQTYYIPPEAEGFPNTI
Chain of zebrafish Estrogen Receptor (ER1), esr1 (gene 259252) (P57717 whole entry, looked up, the tested form may be a part): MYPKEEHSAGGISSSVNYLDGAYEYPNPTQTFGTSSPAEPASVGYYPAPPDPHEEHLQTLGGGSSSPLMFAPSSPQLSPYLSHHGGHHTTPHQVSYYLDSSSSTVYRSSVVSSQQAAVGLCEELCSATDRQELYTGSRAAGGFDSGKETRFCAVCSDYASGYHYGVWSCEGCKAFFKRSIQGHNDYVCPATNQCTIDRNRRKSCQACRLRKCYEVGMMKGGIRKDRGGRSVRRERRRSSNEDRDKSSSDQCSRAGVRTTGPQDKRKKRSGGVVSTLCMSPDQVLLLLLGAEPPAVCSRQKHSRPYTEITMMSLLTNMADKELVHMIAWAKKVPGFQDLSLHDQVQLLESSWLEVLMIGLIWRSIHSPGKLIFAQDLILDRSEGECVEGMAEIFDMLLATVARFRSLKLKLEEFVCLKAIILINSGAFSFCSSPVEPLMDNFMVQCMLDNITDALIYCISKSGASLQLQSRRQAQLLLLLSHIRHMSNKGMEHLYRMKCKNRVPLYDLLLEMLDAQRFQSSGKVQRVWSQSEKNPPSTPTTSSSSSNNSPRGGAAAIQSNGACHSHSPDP

As to `CC(C)(c1cc(Cl)c(O)c(Cl)c1)c1cc(Cl)c(O)c(Cl)c1`, the outcome in [1], in assay [2], in assay [3], in assay [4], in assay [9] and in assay [10] was inactive. The result in assay [11] was inactive. In addition, the AC50 in assay [5] is 1.62 µM (active); in assay [6] it was 2.8 µM (active); in assay [7], 3.94 µM (active); in [8], 3.81 µM (active); in assay [12] it was 100 µM (active).

With `O=[N+]([O-])c1cc(C(F)(F)F)c(Cl)c([N+](=O)[O-])c1Cl`, the result in assay [13] was inactive.

Turning to `S=c1[nH]c2ccccc2[nH]1`, the call in assay [14] was inactive.

For `CNC(=N[N+](=O)[O-])NCC1CCOC1` (stereo not given), the compound was classed as inactive in [15] and in assay [16].

Regarding `CCc1cc(C)cc(CC)c1-c1c(OC(=O)C(C)(C)C)n2n(c1=O)CCOCC2`, the AC50 in assay [17] was 6.11 µM (active).

Consider `CC1(C)[C@H](C(=O)O[C@H](C#N)c2cccc(Oc3ccccc3)c2)[C@@H]1C=C(Br)Br`, for which the outcome in assay [18] and in [20] was inactive. The concentration at half-maximal activity (AC50) in assay [19] was 111 µM (active).
